The nature of experiment [1]: binders of probe aFSTL3 on microarray, primary screen, stem cell growth factor project, biochemical, small-molecule microarray, fluorescence 635/667 (AID 1064).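 Note: measures binding of the biotinylated anti-FSTL3 antibody to printed compounds.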 As to conditions: higher = more signal.
Experiment [2] can be described thus: binders from COS7 lysate, DM2A8 probe, primary screen, torsin A project, cell lysate, small-molecule microarray, fluorescence 635/667 (AID 1065). As to conditions: higher = more signal, COS7 lysate expressing mutant human TOR1A.
Experiment [3] in a line: binders of probe aFGF2 on microarray, primary screen, stem cell growth factor project, biochemical, small-molecule microarray, fluorescence 635/667 (AID 1067).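 Note: measures binding of biotinylated aFGF2 protein to printed compounds on slides; z-score merges feature fluorescence and signal-to-noise across triplicate slides.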 As to conditions: higher = more signal.
Experiment [4] in a line: binders of probe aFGF10 on microarray, primary screen, stem cell growth factor project, biochemical, small-molecule microarray, fluorescence 635/667 (AID 1071).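 Note: score merges 667 nm spot intensity and signal to noise from triplicate slides.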 Conditions: higher = more signal.
Experiment [5] addresses Neurogenic locus notch homolog protein 2 (Homo sapiens) (UniProt Q04721). In words: Notch2 binders on small-molecule microarrays, primary screen, biochemical, small-molecule microarray, 635 nm fluorescence, stem cell growth factors (AID 1073). As to conditions: Notch2 binding, higher = more signal.
Experiment [6] deals with Pro-neuregulin-1, membrane-bound isoform (Homo sapiens) (UniProt Q02297). Kind of experiment: NRG1 binders on small-molecule microarrays, primary screen, psychiatric disease protein project, biochemical, small-molecule microarray, fluorescence 635/667 (AID 1075).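 Note: score combines 667 nm spot fluorescence with signal to noise.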 Conditions: NRG1 binding, 635 nm fluorescence, higher = more signal.
For experiment [7], the system named is Neuregulin-1 EGF-like domain. Kind of experiment: binders of neuregulin-1 EGF-like domain, primary screen, biochemical, small-molecule microarray, 635 nm fluorescence (AID 1081).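 Note: binding of the protein to compounds printed on small-molecule microarray slides.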 Conditions: small-molecule microarray binding, higher = more signal.
Experiment [8] is described as follows: FRG1 promoter luciferase signal modulators, primary screen, FRG1 inhibition for FSHD, cell-based, C2C12 myotubes, firefly/Renilla luciferase, luminescence (AID 1084). As to conditions: higher = more signal, called active from +8 up or from −8 down.
Experiment [9] can be described thus: binders of probe aFST on microarray, primary screen, stem cell growth factor project, biochemical, small-molecule microarray, fluorescence 635/667 (AID 1086).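 Note: score merges 667 nm fluorescence with signal-to-noise of each printed compound spot.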 As to conditions: higher = more signal.
Experiment [10] can be described thus: binders of probe aHhip on microarray, primary screen, stem cell growth factor project, biochemical, small-molecule microarray, fluorescence 635/667 (AID 1087).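 Note: score merges spot fluorescence at 667nm with spot signal to noise ratio.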 As to conditions: higher = more signal.
Experiment [11] deals with PRMT1 (protein arginine N-methyltransferase 1). Kind of experiment: PRMT1 binders on small-molecule microarrays, primary screen, biochemical, small-molecule microarray, 635 nm fluorescence (AID 1088).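 Note: binding of Prmt1 protein to compounds spotted on small-molecule microarray slides.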 Conditions: small-molecule microarray binding, higher = more signal.
Experiment [12] is described as follows: yeast growth modulation, basal conditions, primary screen, YJM789 clinical isolate, OD600, 24 h (AID 1089).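 Note: growth of clinical yeast isolate S. cerevisiae YJM 789 seeded 1000 cells per well; test concentration not given here.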 As to conditions: S. cerevisiae YJM789 growth, higher = more signal, called active from +8 up or from −8 down.
Experiment [13] is described as follows: fission yeast growth modulation, primary screen, strain 972, OD600, 24 h, no modulator (AID 1090).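 Note: basal condition with compound alone and no growth modifier present; test concentration not given here.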 As to conditions: S. pombe 972 growth, higher = more signal, called active from +8 up or from −8 down.
The nature of experiment [14]: S. cerevisiae growth modulation with rapamycin, primary screen, strain BY4716, OD600, 96 h (AID 1091). Note: test concentration not given here. As to conditions: higher = more signal, called active from +8 up or from −8 down.
For experiment [15], the target named is Torsin-1A-interacting protein 2 (Homo sapiens) (UniProt Q8NFQ8). In words: LULL1 binders on small-molecule microarray, primary screen, cell lysate, human LULL1 lysate, 635/667 nm fluorescence (AID 1092).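 Note: probe is lysate of COS7 cells overexpressing human LULL1; score merges per-feature 667 nm fluorescence with signal-to-noise.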 As to conditions: hLULL1 lysate binding, 635 nm fluorescence, higher = more signal.
Experiment [16] can be described thus: E. coli growth modulation, two-sided OD650, primary screen, E. coli filamentation project, strain DRC41, 24 h (AID 1093).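 Note: MC1000 strain lacking acrAB efflux and sulA so SOS filamentation is blocked; test concentration not given here.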 Conditions: OD650, 24 h, higher = more signal, called active from +8 up or from −8 down.
Experiment [17] in a line: small-molecule microarray binders of probe aLefty2, primary screen, biochemical, biotinylated probe, 635/667 nm fluorescence (AID 1094).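 Note: score merges spot fluorescence near 667 nm with spot signal-to-noise ratio.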 As to conditions: higher = more signal.
The test system of experiment [18] is Noggin (protein binding on small-molecule microarray). In words: Noggin binders on small-molecule microarray, primary screen, biochemical, 635/667 nm fluorescence (AID 1095).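 Note: score merges 667 nm feature fluorescence with signal to noise over triplicate slides.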 As to conditions: 635 nm fluorescence, higher = more signal.
The target of experiment [19] is Neurogenic locus notch homolog protein 3 (Homo sapiens) (UniProt Q9UM47). Kind of experiment: NOTCH3 binders on small-molecule microarray, primary screen, biochemical, 635/667 nm fluorescence (AID 1096). As to conditions: NOTCH3 binding, 635 nm fluorescence, higher = more signal.
Experiment [20] is described as follows: small-molecule microarray binders of probe aEGFR, primary screen, biochemical, biotinylated probe, 635/667 nm fluorescence (AID 1097).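 Note: probe is a biotinylated anti-EGFR antibody binding compounds printed on slides; score combines fluorescence near 667 nm and signal to noise of each spot.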 As to conditions: higher = more signal.

The results in this text go back to PubChem BioAssay.

Activity calls are given as the source filed them.

Sequence of Pro-neuregulin-1, membrane-bound isoform (Homo sapiens) (Q02297 whole entry, looked up, the tested form may be a part, canonical isoform): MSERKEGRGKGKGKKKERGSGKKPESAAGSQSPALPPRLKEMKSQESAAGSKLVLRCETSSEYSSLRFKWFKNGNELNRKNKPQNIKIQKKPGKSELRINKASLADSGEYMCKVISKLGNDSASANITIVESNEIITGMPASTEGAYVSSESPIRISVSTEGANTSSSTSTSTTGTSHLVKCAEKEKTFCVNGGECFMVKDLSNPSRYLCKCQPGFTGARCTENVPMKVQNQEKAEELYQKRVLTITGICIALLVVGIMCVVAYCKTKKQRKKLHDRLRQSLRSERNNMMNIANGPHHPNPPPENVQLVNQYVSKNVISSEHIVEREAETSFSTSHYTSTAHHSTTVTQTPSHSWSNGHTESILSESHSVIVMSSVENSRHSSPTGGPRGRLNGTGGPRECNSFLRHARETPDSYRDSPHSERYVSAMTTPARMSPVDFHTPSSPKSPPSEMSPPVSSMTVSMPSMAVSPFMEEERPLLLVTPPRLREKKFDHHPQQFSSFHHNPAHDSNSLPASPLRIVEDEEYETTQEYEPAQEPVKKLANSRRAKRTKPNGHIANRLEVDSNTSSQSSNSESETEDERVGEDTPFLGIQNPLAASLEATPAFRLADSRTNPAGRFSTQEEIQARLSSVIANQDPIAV
Sequence of Neurogenic locus notch homolog protein 2 (Homo sapiens) (Q04721 whole entry, looked up, canonical isoform): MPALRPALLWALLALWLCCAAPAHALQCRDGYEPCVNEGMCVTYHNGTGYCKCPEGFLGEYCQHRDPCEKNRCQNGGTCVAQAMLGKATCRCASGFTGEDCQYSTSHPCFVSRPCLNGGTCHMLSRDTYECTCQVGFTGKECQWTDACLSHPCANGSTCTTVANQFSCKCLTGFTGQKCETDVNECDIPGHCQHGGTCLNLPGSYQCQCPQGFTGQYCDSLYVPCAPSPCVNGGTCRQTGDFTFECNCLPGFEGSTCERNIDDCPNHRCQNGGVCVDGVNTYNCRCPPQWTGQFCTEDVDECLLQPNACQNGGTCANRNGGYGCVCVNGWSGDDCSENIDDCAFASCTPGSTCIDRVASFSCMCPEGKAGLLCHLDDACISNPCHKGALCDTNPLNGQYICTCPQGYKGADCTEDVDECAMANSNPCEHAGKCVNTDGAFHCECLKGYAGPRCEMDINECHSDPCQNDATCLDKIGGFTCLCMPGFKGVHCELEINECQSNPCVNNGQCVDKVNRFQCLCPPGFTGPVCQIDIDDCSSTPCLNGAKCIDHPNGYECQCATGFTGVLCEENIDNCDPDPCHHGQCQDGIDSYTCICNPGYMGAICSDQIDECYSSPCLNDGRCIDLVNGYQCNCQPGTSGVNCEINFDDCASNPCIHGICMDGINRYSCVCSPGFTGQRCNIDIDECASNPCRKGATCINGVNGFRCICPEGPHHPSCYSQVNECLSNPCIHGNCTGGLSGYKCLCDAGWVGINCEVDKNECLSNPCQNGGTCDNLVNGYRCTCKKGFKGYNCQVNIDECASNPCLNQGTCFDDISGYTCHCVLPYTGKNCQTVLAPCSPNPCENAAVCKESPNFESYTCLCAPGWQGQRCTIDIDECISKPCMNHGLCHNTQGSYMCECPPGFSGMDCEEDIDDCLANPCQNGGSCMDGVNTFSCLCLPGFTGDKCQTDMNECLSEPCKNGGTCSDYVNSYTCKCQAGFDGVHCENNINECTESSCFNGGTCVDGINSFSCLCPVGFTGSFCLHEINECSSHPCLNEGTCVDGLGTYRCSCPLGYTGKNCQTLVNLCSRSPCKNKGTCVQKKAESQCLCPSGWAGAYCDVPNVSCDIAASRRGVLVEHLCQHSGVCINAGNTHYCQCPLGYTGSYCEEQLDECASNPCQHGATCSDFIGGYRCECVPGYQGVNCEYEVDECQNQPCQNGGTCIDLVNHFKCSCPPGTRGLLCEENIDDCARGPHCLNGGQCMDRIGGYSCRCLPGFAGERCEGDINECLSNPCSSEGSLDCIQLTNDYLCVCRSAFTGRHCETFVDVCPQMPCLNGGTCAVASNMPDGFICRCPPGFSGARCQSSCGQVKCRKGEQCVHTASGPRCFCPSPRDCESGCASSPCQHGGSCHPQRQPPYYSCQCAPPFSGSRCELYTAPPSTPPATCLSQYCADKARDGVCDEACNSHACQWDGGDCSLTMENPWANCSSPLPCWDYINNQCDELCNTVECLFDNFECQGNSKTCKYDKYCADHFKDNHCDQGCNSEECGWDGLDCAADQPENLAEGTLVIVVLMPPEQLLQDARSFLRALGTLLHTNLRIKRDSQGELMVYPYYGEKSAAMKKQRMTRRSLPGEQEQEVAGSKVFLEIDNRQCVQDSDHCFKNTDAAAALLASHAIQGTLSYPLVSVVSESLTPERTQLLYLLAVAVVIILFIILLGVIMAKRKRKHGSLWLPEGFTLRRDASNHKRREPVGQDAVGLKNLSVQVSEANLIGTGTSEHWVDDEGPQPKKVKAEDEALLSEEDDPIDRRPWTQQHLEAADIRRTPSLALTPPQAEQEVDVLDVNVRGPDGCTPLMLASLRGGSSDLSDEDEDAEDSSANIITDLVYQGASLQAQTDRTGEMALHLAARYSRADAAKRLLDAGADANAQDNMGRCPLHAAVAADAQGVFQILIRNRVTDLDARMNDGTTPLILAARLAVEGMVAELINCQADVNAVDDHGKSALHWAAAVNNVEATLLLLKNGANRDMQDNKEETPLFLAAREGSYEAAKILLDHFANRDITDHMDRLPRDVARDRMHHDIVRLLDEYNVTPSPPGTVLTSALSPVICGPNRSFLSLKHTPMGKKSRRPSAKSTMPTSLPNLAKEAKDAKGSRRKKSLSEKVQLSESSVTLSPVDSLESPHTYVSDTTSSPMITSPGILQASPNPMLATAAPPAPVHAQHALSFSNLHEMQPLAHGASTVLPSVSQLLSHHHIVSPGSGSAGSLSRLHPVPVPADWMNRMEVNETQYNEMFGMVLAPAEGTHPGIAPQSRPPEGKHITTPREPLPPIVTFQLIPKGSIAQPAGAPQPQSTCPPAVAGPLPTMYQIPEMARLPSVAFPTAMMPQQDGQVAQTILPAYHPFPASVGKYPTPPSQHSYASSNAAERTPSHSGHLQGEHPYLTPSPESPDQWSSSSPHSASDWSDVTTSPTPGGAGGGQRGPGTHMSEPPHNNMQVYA
Sequence of Torsin-1A-interacting protein 2 (Homo sapiens) (Q8NFQ8 whole entry, looked up): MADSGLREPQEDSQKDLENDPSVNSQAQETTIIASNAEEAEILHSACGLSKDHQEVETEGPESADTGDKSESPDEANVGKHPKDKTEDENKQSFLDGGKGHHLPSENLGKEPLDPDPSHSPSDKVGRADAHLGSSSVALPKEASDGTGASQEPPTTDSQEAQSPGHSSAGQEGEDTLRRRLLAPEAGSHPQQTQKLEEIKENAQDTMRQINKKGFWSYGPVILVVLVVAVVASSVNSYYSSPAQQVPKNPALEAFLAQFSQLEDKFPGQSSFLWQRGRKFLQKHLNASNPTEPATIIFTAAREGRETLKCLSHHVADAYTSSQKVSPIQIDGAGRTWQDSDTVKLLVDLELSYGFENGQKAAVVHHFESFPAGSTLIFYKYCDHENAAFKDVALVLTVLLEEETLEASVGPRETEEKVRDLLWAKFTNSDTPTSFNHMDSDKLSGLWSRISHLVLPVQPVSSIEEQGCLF

For the molecule `NCCCCCNC(=O)[C@@H]1C[C@@H]2C(=O)N[C@@H](Cc3ccccc3)C(=O)N2[C@@H]1c1ccc(O)cc1`, the composite z-score in [1] was 0.266; in [2], 0.0499; in experiment [3], 0.0257; in [4] it was 0.507; in [5] it was 1.12; in experiment [6], 1.05. The composite z-score in [7] is 1.24; in [9] it was 0.918; in experiment [10], -0.175; in [11], 1.31; in experiment [15], 1.66; in [17], -0.0717. Moreover, the composite z-score in [18] was 0.923; in [19], 0.452; in [20], 0.0381. Besides, the z-score in experiment [8] was 0.227 (inactive); in experiment [12], -0.247 (inactive); in experiment [13] it was -0.448 (inactive); in experiment [14], -0.367 (inactive); in [16] it was -0.811 (inactive).

For the molecule `CC(C)OC(=O)C=C1C[C@@H](c2ccccn2)O[C@@H](c2ccccn2)O1`, the composite z-score was -0.431 in [1]; -0.121 in [2]; -0.158 in [3]; 0.0234 in [4]; -0.538 in [5]; -0.13 in experiment [6]. Moreover, the composite z-score in [7] is 1.27; in [9], -0.171; in experiment [10] it was -0.112; in experiment [11] it was 0.875; in [15] it was 0.0473; in experiment [17], -0.224. The composite z-score was determined as 1.25 in [18], 0.0527 in experiment [19] and 0.0494 in experiment [20]. The z-score is 0.805 (inactive) in experiment [8]; -0.0723 (inactive) in experiment [12]; 0.228 (inactive) in experiment [13]; -1.36 (inactive) in experiment [14]; 0.0183 (inactive) in [16].

In the case of `CCCC#C[Si](O[C@H](CC)c1cn(Cc2cccc(Cl)c2)nn1)(C(C)C)C(C)C`, the composite z-score is -0.468 in experiment [1]; -0.139 in experiment [2]; -0.0865 in experiment [3]; 0.85 in [4]; 0.831 in experiment [5]; -0.0184 in experiment [6]. For the same molecule, the composite z-score in experiment [7] is 1.15; in experiment [9], 0.0751; in experiment [10], -0.137; in experiment [11], 0.756; in experiment [15], 1.91; in experiment [17], -0.0068. Also, the composite z-score in experiment [18] amounted to 0.476; in [19], 1.13; in experiment [20] it was 0.252. The z-score is 0.414 (inactive) in experiment [8]; -1.19 (inactive) in experiment [12]; -9.34 (active) in experiment [13]; -1.52 (inactive) in experiment [14]; 1.5 (inactive) in experiment [16].

In the case of `CCCC[C@@H]1C[C@H]1[C@@H](NC(=O)C(C)(C)C)c1ccc(C(F)(F)F)cc1`, the composite z-score is 1.54 in experiment [1]; 0.466 in [2]; -0.0785 in experiment [3]; -0.38 in [4]; -1.36 in experiment [5]; 0.669 in [6]. Also, the composite z-score was 0.55 in experiment [7]; -0.347 in experiment [9]; 0.235 in experiment [10]; 0.648 in experiment [11]; 0.918 in [15]; 0.0823 in [17]. Also, the composite z-score in experiment [18] was -1.46; in [19], -0.434; in experiment [20], -0.236. Besides, the z-score in experiment [8] was -0.571 (inactive); in experiment [12], 0.213 (inactive); in experiment [13] it was -2.71 (inactive); in experiment [14] it was 0.329 (inactive); in experiment [16], -1.67 (inactive).

For the molecule `CC1CC/C=C\[C@H]2OC34C=CCN(C(C)(C)C)C(=O)[C@H]3N(CCO)C(=O)[C@@H]4C2C(=O)O1` (stereo not given in full), the composite z-score is -0.133 in experiment [1]; 0.0564 in experiment [2]; -0.217 in experiment [3]; -0.749 in experiment [4]; -1.56 in experiment [5]; -1.02 in experiment [6]. The composite z-score in experiment [7] is 0.784; in experiment [9], -0.529; in experiment [10], -0.0645; in experiment [11] it was 1.06; in experiment [15], 2.92; in [17], -0.0589. Besides, the composite z-score in experiment [18] was 0.112; in experiment [19] it was -0.916; in experiment [20], -0.312. Besides, the z-score in experiment [8] is 0.0503 (inactive); in experiment [12], -1.33 (inactive); in experiment [13] it was -0.905 (inactive); in experiment [14] it was -0.471 (inactive); in [16], 1.45 (inactive).
